Screens (PubChem BioAssay)
LDHA block – qHTS assay for inhibitors of human lactate dehydrogenase; 480,000 compounds, 0.15% hits; activity change, % (values are at about 110 or 230 µM); AID 1347041, 2019; purified LDHA, NADH/diaphorase-resazurin fluorescence; stronger effect = lower value; in the data active = activity change below about -30%; inconclusive = mostly about -25% to -30%
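Remaining NADH was detected by diaphorase (0.133 mg/mL) converting 37 µM resazurin to fluorescent resorufin, read at 0 and 20 minutes. The preceding 5-minute room-temperature reaction used 2 nM LDHA, 0.2 mM sodium pyruvate and 0.06 mM NADH at pH 7.4.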
ClpP mod – qHTS Assay for Activators of ClpP. ATP-dependent Clp protease proteolytic subunit (Bacillus subtilis (strain 168)), P80244. purified B. subtilis ClpP, FRET peptide cleavage, 20 min. Potency, µM (doses to about 57.5 µM). 340,000 compounds, 1.9% hits. AID 651965, 2013; active = well fitted falling curve with a large enough effect; inconclusive = small, poorly fitted or top-dose-only effect; inactive = no such curve, though single readings can be large or run the other way; also: the source files actives as falling curves though it sought activators and does not explain the sign; nearly all actives have a fitted effect of over 65% in size
Target sequence (P80244 whole entry, looked up): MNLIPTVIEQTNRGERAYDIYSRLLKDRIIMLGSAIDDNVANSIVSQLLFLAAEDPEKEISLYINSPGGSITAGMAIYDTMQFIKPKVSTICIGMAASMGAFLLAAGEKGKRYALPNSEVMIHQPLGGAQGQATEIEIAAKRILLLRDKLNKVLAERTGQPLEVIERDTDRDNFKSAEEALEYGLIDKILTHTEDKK
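Purified B. subtilis ClpP, 10 microg/mL final in Tris/HCl pH8 with KCl, BSA, glycerol and Tween-20, cleaved an Abz/nitrotyrosine-quenched decapeptide. Fluorescence (ex 320, em 430) was read at 0 and 20 min at room temperature. Delta was normalized to 5.8 microM ADEP and DMSO/no-enzyme controls.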
IDH1 R132H inh – qHTS for Inhibitors of mutant isocitrate dehydrogenase 1 (IDH1): qHTS. Isocitrate dehydrogenase [NADP] cytoplasmic (Homo sapiens), O75874. IDH1-R132H enzyme, NADPH consumption, diaphorase/resazurin fluorescence. Potency, µM (top dose mostly 76.6 µM), actives largely listed as inhibitors. 390,000 compounds, 0.093% hits; also: nearly all actives have a fitted effect of over 65% in size
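IDH1-R132H (0.5 ug/mL) preincubated 30 min with compound, then NADPH (0.016 mM) and alpha-KG (2 mM) added; 80 min at RT, pH 7.5. Remaining NADPH coupled via diaphorase/resazurin to fluorescence (540/590 nm); concentration-response curves normalized to no-enzyme control.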
RGS4 inh – Inhibitors of Regulator of G Protein Signaling (RGS) 4: qHTS | Regulator of G-protein signaling 4 (Homo sapiens), P49798 | Transcreener GDP fluorescence polarization, RGS4-accelerated GTP hydrolysis | Potency, µM (top dose mostly 114 µM), most hits filed as inhibitors | 390,000 compounds, 0.039% hits; also: nearly all actives have a fitted effect of over 75% in size
Target sequence (P49798 whole entry, looked up): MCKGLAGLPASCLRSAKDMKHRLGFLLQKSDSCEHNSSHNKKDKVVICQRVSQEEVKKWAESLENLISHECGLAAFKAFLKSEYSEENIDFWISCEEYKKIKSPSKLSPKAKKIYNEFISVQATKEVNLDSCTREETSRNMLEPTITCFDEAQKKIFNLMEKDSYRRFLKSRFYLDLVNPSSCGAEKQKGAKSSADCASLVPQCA
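MLSMR compounds (23 nl, pin-transferred) preincubated 10 min at room temperature with a 500nM (2x) first reagent, then RGS4 at 900nM (2x) plus Transcreener GDP mix added; fluorescence polarization (620/688 nm) read before and after 90 min at 30 °C.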
Mito fusion act – qHTS Assay for Small Molecule Inhibitors of Mitochondrial Division or Activators of Mitochondrial Fusion. S. cerevisiae fusion-defective mutant growth rescue, CellTiterGlo 48 h. Potency, µM (top dose mostly 46.1 µM), hits mostly activators. 320,000 compounds, 0.23% hits; also: nearly all actives have a fitted effect of over 45% in size
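Compounds are tested for their ability to restore growth of mitochondrial fusion-defective yeast strains at non-permissive 37C in YPEG medium over 48 hours. Viability is quantified by luciferase luminescence.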
ASM inhibitor – Inhibitors of Secretory Acid Sphingomyelinase (S-ASM): qHTS. Sphingomyelin phosphodiesterase (Homo sapiens), P17405. placental ASM, HMU-PC fluorogenic substrate, 60 min. Potency, µM (doses to about 57.5 µM), usual class: inhibitors. 340,000 compounds, 0.006% hits. AID 504937, 2011
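Human placenta-derived ASM preincubated with compound 10 min at room temperature, then reacted with 9 uM (final) fluorogenic HMU-PC substrate for 60 min at 37 C. Stop solution raises pH to 10; fluorescence read at Ex 386/Em 447 nm.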
Hits are given with their value; ! = repeats disagree. The entries come from a sample that favours hits as a whole. Unless noted, calls follow the shape of the dose curve; as a rule, active = well fitted curve in the direction sought with a large enough effect; inconclusive = small, poorly fitted or top-dose-only effect, or another doubt; inactive = no such curve, though single readings can be large; an effect the other way counts as inactive or inconclusive.

COc1cccc(CC(=O)N2CCN(CC(=O)NC(C)(C)C)CC2)c1 was read as LDHA block inactive.
For COc1ccc2nc(NC3=NCCN3)sc2c1 the results were LDHA block inactive, ClpP mod inactive, IDH1 R132H inh inactive, RGS4 inh inactive, Mito fusion act inconclusive and ASM inhibitor inactive.
For COc1ccc2sc(-c3ccccc3OC)c(-c3ccc(OCCN4CCOCC4)cc3)c2c1 the results were LDHA block inactive, ClpP mod 28µM, IDH1 R132H inh inactive, RGS4 inh inactive and ASM inhibitor inconclusive.
Screening Nc1ccc(C2(c3ccc(N)cc3)c3ccccc3-c3ccccc32)cc1 returned LDHA block inactive, IDH1 R132H inh inactive, RGS4 inh inactive, Mito fusion act 25µM and ASM inhibitor inactive.
`Cc1cc(N(CCCl)CCCl)ccc1C=NNC(=O)Cc1cc(=O)oc2cc(O)ccc12` gave LDHA block inactive, ClpP mod 28µM, IDH1 R132H inh inactive, RGS4 inh inactive and ASM inhibitor inactive.
For [Hg+][c]1ccccc1 the results were LDHA block -62 and ClpP mod inactive.
Screening Cc1ccc(OCC(=O)N2CCN(Cc3cccnc3)CC2)cc1 returned LDHA block -32, ClpP mod inactive, IDH1 R132H inh inactive, RGS4 inh inactive, Mito fusion act inactive and ASM inhibitor inactive.
`COc1ccc(CNCCc2cccc(F)c2)cc1` gave LDHA block inactive.
For COc1ccc(-n2c(=S)[nH]c3c(sc(=S)n3-c3ccccc3)c2=O)c(OC)c1 the results were LDHA block inactive, ClpP mod 11µM, IDH1 R132H inh inactive, RGS4 inh inconclusive, Mito fusion act inactive and ASM inhibitor inactive.
CCn1cc(C(=O)Cn2cnc3ccccc32)c2ccccc21 was read as LDHA block inactive.
Screening Cc1nn(C)c(C)c1/C=C1/CC2C3CC=C4CC(O)CCC4(C)C3CCC2(C)C1=O (stereo unspecified) returned LDHA block inactive, ClpP mod inactive, IDH1 R132H inh inactive, RGS4 inh inactive, Mito fusion act 16µM and ASM inhibitor inactive.
Screening COCCCNC(=O)c1c(NC(=O)c2ccco2)n(Cc2ccccc2)c2nc3ccccc3nc12 returned LDHA block inactive, ClpP mod 16µM, IDH1 R132H inh inactive, RGS4 inh inconclusive, Mito fusion act inactive and ASM inhibitor inactive.
`O=C1CC(c2ccccc2)CC(O)=C1C=NCCN1CCN(C(=O)Cc2ccccc2)CC1` (stereo unspecified) gave LDHA block inactive, ClpP mod inactive, IDH1 R132H inh inactive, RGS4 inh inactive, Mito fusion act inactive and ASM inhibitor inactive.
For COc1ccc2c(c1)c(CCN1CCOCC1)c(C)n2C(=O)c1cccc(Cl)c1Cl the results were RGS4 inh inactive and Mito fusion act inconclusive.
`CCCCNC(=O)c1c(N)n(CCCOC)c2nc3ccccc3nc12` gave LDHA block inactive, ClpP mod 25µM, IDH1 R132H inh inactive, RGS4 inh inactive, Mito fusion act inconclusive and ASM inhibitor inactive.
C=C(C)[C@H]1CN[C@H](C(=O)O)[C@@H]1CC(=O)O was read as RGS4 inh inactive.
`O=C(O)[C@H]1[C@H]2CN[C@H](C(=O)O)[C@H]21` gave RGS4 inh 6µM.
